# Results: ChEMBL document CHEMBL2218924, “A broad activity screen in support of a chemogenomic map for kinase signalling research and drug discovery” (Biochem J, 2013)
# Columns and labels:
# [1] = molecular target: T1, Ephrin type-A receptor 3 (Homo sapiens) (UniProt P29320); conditions: at 10 µM
# T1 sequence (whole entry): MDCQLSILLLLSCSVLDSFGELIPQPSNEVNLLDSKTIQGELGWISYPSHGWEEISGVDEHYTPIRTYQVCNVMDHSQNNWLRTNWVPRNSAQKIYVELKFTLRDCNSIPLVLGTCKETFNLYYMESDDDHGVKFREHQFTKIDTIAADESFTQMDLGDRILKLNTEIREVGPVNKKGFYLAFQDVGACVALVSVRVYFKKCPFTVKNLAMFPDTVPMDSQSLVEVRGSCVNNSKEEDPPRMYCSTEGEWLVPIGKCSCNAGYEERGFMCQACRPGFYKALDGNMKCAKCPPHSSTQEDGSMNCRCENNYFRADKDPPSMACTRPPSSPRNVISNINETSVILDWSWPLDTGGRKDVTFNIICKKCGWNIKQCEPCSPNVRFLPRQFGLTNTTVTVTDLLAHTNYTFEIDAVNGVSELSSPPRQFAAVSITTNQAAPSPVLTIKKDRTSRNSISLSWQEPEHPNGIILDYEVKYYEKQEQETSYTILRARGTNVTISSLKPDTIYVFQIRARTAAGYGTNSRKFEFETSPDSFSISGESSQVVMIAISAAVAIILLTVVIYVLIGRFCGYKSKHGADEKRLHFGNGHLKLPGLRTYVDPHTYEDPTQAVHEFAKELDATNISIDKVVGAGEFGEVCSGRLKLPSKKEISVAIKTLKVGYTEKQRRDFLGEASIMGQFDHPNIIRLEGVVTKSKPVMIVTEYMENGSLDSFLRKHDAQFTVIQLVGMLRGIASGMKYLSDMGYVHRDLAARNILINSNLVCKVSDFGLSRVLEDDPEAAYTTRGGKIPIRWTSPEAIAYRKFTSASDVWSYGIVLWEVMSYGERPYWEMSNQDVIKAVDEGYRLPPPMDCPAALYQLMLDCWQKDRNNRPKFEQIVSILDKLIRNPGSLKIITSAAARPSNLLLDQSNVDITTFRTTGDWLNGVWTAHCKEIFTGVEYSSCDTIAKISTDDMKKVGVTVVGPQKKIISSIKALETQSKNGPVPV
# [2] = molecular target: Ephrin type-A receptor 4 (Homo sapiens) (UniProt P54764); conditions: at 1 µM
# [3] = molecular target: Ephrin type-A receptor 5 (Homo sapiens) (UniProt P54756); conditions: at 1 µM
# [4] = molecular target: Ephrin type-A receptor 5 (Homo sapiens) (UniProt P54756); conditions: at 10 µM
# [5] = molecular target: Ephrin type-A receptor 7 (Homo sapiens) (UniProt Q15375); conditions: at 1 µM
# [6] = molecular target: Ephrin type-A receptor 7 (Homo sapiens) (UniProt Q15375); conditions: at 10 µM
# [7] = molecular target: T2, Ephrin type-A receptor 8 (Homo sapiens) (UniProt P29322); conditions: at 1 µM
# T2 sequence (whole entry): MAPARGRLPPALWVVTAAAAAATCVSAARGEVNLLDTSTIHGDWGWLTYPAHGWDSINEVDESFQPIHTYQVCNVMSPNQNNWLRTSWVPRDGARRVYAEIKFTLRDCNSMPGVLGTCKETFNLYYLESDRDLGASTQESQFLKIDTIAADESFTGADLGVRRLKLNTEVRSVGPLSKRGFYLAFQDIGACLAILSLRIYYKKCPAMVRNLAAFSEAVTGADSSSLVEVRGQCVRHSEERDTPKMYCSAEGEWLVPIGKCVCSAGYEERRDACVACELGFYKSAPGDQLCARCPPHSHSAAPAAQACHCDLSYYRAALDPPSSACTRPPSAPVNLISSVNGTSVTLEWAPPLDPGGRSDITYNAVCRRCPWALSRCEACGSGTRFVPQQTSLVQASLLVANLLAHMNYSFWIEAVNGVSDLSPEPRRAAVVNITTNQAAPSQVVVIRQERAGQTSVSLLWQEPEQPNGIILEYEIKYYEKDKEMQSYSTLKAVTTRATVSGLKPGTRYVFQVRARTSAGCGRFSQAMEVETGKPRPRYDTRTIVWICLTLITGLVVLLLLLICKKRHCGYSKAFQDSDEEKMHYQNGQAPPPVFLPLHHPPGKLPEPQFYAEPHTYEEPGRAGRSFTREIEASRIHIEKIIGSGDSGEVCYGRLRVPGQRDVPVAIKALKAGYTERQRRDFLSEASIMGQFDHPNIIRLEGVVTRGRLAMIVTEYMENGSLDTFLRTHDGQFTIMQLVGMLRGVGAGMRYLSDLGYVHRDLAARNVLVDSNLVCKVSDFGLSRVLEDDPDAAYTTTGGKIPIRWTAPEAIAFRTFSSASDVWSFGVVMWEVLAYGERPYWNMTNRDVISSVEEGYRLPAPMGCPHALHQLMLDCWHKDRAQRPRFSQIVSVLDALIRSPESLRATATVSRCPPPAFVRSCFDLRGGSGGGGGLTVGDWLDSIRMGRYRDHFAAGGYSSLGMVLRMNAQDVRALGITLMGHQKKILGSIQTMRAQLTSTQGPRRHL
# [8] = molecular target: T2, Ephrin type-A receptor 8 (Homo sapiens); conditions: at 10 µM
# [9] = molecular target: T3, Ephrin type-B receptor 1 (Homo sapiens) (UniProt P54762); conditions: at 1 µM
# T3 sequence (whole entry): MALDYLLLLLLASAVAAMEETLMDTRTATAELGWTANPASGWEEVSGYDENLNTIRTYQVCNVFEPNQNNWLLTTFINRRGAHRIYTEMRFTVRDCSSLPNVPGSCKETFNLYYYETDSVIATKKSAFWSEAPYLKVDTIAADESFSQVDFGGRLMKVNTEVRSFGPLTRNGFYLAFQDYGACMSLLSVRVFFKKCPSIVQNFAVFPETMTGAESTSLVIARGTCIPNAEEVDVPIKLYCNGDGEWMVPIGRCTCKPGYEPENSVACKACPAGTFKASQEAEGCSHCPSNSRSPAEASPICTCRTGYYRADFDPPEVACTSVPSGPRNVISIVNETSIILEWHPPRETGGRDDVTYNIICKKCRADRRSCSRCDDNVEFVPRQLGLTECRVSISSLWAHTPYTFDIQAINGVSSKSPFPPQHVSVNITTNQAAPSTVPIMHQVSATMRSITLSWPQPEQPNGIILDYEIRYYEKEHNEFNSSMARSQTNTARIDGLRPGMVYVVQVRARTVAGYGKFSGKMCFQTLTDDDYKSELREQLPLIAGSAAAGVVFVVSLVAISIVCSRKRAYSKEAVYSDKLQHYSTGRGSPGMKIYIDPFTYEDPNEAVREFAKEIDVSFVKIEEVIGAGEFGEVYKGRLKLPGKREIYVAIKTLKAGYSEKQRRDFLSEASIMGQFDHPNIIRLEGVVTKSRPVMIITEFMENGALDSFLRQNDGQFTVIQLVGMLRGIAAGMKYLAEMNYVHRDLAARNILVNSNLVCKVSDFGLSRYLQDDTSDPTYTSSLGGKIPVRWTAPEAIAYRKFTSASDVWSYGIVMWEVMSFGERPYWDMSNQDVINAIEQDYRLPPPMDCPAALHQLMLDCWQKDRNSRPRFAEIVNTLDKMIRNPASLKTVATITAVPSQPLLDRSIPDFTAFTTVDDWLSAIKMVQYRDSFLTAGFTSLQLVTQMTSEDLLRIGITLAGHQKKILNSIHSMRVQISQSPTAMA
# [10] = molecular target: T3, Ephrin type-B receptor 1 (Homo sapiens); conditions: at 10 µM
# [11] = molecular target: T4, Ephrin type-B receptor 3 (Homo sapiens) (UniProt P54753); conditions: at 10 µM
# T4 sequence (whole entry): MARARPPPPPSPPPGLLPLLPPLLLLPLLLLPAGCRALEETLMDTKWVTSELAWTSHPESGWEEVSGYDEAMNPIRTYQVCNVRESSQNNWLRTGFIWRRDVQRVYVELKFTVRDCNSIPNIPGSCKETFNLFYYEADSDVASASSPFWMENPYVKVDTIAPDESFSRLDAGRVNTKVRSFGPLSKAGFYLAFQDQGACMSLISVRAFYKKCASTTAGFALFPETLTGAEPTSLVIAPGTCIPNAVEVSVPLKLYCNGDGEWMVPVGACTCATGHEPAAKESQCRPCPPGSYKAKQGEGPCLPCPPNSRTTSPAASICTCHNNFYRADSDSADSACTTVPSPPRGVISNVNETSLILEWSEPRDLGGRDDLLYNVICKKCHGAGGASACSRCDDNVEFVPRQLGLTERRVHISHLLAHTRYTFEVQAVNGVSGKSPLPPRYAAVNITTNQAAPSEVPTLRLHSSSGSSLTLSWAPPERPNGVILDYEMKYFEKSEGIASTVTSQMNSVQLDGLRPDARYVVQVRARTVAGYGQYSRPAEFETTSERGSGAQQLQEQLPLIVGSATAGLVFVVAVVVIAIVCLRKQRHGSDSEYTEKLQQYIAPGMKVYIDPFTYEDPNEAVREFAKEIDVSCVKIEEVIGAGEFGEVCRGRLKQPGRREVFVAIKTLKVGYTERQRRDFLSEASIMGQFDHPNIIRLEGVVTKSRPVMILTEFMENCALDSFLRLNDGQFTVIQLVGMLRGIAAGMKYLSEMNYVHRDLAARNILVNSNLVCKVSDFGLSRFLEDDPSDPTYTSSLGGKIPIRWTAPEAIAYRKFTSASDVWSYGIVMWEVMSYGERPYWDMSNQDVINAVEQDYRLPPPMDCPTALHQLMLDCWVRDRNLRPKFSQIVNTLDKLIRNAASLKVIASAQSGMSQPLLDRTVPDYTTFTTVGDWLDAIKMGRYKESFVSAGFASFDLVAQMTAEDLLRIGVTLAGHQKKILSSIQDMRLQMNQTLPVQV
# [12] = molecular target: T5, Ephrin type-B receptor 4 (Homo sapiens) (UniProt P54760); conditions: at 1 µM
# T5 sequence (whole entry): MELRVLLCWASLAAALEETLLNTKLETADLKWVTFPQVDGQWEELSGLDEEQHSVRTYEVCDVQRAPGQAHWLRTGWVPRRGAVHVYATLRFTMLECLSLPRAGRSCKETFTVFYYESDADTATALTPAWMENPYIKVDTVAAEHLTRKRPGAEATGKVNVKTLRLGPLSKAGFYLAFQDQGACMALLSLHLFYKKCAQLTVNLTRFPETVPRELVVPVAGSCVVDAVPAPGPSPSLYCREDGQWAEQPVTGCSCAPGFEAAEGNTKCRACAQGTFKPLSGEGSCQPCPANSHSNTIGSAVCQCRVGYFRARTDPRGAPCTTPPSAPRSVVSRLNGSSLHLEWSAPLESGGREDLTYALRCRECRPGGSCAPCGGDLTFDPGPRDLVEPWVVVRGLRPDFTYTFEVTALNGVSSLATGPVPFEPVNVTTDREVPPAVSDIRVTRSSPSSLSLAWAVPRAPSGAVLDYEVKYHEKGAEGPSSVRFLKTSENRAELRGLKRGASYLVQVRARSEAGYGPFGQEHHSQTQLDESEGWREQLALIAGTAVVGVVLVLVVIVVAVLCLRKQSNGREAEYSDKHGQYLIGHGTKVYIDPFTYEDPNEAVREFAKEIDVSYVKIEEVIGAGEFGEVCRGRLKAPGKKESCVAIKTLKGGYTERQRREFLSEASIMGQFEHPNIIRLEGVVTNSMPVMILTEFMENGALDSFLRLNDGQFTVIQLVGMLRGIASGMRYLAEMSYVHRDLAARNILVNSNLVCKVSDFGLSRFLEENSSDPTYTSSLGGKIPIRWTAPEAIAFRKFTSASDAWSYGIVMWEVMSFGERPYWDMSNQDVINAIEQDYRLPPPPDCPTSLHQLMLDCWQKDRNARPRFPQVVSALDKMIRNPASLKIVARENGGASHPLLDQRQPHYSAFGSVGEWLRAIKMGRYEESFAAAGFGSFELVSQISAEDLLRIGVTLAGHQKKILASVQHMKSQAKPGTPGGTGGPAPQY
# [13] = molecular target: T5, Ephrin type-B receptor 4 (Homo sapiens); conditions: at 10 µM
# [14] = molecular target: Receptor tyrosine-protein kinase erbB-4 (Homo sapiens) (UniProt Q15303); conditions: at 1 µM
# [15] = molecular target: Receptor tyrosine-protein kinase erbB-4 (Homo sapiens) (UniProt Q15303); conditions: at 10 µM
# [16] = molecular target: Focal adhesion kinase 1 (Homo sapiens) (UniProt Q05397); conditions: at 1 µM
# Ephrin type-A receptor 7 (Homo sapiens), sequence (Q15375 28-998 limits assumed): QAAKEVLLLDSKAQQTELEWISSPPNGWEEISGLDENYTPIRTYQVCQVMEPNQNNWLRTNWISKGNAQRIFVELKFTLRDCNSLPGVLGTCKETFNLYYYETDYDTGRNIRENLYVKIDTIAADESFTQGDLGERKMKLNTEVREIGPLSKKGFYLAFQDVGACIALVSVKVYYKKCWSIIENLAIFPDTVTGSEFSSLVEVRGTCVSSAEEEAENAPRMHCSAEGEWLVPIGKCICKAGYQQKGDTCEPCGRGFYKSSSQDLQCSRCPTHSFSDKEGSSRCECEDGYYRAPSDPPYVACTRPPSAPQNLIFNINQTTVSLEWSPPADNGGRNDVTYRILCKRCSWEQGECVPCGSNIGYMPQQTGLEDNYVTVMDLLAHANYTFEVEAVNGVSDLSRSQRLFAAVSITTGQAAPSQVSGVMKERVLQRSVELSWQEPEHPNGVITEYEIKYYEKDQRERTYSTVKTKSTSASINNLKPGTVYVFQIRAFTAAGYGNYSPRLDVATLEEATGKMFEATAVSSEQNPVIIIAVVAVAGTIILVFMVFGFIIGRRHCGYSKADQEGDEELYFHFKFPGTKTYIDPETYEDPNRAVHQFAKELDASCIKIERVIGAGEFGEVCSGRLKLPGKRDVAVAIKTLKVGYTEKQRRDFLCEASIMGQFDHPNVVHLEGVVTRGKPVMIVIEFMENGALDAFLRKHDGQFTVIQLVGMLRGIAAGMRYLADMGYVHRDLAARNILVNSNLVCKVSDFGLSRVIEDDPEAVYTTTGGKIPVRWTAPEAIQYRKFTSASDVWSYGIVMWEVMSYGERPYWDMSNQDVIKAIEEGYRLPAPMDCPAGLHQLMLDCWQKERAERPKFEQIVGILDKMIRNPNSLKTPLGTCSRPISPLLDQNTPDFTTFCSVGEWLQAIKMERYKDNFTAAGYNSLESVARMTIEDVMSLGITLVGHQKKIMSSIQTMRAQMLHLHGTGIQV
# Ephrin type-A receptor 5 (Homo sapiens), sequence (P54756 whole entry): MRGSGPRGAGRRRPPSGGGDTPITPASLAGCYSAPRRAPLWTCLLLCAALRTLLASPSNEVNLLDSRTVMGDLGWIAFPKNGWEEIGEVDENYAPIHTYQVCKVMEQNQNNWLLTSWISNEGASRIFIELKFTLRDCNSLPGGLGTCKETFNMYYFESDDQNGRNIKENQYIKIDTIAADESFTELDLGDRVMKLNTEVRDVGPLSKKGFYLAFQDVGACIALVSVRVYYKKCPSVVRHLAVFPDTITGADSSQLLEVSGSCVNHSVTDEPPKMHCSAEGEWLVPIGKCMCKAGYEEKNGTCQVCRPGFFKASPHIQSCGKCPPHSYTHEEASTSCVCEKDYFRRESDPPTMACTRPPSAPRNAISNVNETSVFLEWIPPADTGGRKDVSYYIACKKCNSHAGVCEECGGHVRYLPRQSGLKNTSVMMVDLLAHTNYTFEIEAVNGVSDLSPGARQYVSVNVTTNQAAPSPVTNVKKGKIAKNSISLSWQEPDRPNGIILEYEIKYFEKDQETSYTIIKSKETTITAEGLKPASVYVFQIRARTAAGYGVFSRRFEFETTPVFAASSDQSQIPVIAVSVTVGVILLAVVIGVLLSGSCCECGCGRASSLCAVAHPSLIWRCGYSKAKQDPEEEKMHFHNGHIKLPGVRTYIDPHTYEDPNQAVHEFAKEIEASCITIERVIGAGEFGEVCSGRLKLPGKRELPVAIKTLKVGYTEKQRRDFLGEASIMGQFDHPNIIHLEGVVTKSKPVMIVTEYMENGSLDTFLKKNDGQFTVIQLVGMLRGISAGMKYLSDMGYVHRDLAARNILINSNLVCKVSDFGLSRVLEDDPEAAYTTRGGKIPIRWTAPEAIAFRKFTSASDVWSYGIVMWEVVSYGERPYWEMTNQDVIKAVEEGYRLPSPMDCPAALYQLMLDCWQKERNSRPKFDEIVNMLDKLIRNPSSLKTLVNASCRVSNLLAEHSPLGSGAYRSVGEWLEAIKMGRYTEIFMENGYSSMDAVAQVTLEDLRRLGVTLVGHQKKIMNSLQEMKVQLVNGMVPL
# Receptor tyrosine-protein kinase erbB-4 (Homo sapiens), sequence (Q15303 whole entry): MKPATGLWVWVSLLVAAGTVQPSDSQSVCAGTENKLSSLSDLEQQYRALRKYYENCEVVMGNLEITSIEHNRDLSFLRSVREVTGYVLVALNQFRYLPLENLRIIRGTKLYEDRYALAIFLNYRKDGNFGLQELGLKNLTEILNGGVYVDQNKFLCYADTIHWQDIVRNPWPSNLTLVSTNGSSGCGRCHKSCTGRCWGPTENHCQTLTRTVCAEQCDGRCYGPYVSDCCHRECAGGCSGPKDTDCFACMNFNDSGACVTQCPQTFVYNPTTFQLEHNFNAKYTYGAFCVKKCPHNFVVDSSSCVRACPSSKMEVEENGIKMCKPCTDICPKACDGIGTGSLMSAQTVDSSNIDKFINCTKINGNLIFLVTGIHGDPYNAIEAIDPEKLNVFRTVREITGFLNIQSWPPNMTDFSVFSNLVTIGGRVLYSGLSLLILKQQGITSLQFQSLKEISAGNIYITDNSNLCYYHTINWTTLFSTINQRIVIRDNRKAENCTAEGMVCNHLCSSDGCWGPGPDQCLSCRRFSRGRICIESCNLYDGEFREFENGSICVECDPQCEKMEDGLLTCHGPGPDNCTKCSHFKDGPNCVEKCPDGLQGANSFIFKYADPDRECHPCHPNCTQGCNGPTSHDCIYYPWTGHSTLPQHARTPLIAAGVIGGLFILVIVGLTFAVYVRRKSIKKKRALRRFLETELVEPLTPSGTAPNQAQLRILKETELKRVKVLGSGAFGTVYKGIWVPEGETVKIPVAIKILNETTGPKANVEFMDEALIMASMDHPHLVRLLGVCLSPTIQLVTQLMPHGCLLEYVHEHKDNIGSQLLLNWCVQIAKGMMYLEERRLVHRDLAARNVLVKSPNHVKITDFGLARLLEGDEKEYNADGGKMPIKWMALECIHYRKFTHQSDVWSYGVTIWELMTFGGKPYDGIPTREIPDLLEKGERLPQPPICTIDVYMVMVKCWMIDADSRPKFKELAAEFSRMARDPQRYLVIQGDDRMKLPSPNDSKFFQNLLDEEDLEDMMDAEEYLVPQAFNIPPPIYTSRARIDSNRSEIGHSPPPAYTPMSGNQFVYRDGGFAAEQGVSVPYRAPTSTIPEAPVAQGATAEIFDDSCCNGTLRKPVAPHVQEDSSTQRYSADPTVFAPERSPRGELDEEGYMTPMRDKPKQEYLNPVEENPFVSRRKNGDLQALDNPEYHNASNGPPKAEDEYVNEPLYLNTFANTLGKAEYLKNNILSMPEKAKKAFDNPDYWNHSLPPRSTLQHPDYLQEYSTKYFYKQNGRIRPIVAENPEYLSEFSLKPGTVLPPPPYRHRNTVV
# Ephrin type-A receptor 4 (Homo sapiens), sequence (P54764 whole entry): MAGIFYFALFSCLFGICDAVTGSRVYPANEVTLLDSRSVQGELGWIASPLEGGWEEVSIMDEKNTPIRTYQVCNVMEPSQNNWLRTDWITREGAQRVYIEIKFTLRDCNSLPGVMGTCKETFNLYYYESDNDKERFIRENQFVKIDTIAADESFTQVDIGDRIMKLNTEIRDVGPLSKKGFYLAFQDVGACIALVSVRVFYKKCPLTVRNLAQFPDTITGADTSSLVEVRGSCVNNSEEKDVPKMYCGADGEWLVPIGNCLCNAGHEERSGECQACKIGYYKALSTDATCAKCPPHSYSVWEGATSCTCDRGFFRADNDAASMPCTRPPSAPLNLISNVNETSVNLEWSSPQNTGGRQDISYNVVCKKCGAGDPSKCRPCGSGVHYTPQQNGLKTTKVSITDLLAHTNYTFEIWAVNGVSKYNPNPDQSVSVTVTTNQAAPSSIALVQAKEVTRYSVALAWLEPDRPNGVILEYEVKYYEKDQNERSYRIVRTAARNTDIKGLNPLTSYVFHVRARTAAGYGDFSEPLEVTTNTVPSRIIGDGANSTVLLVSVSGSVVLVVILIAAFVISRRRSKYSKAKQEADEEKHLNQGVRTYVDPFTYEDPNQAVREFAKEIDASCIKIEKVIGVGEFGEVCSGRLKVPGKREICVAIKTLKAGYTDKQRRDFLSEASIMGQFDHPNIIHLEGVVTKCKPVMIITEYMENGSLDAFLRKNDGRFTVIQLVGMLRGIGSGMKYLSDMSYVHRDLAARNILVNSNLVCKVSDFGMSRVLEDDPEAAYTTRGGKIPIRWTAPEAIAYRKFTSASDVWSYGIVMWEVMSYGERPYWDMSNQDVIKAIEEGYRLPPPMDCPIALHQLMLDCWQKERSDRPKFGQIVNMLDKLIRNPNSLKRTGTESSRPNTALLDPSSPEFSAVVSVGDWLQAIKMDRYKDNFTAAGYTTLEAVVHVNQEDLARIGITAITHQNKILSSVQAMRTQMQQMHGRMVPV
smiles,measurement,setting,value
CC(C)c1nn(-c2c(Cl)cccc2Cl)c2nc(Cc3ccc(OCCO)cc3)[nH]c(=O)c12,residual activity,[1],85%
same,residual activity,[2],121%
same,residual activity,[3],106%
same,residual activity,[4],106%
same,residual activity,[5],97%
same,residual activity,[6],88%
same,residual activity,[7],94%
same,residual activity,[8],89%
same,residual activity,[9],90%
same,residual activity,[10],84%
same,residual activity,[11],108%
same,residual activity,[12],86%
same,residual activity,[13],76%
same,residual activity,[14],103%
same,residual activity,[15],91%
same,residual activity,[16],109%
